Screening results: PubChem BioAssay, National Center for Advancing Translational Sciences (NCATS)
Vaccinia Venus = vaccinia inhibition (Venus reporter); actives 0.46% (n = 330,000); Vaccinia virus Venus reporter expression, fluorescence; Potency, µM (top dose mostly 36.5 µM), inactives show top-dose activity change, negative = inhibition, actives largely listed as inhibitors; calls by dose curve; tested in A549 cells; also: nearly all actives have a fitted effect of over 30% in size
Pf growth 48h = P. falciparum growth inhibition at 48 hours (one generation) | actives 5.9% (n = 310,000) | P. falciparum luciferase growth in erythrocytes, 48 h | Potency, µM (titrated, usually from 28.7 µM), without a hit: at the top dose activity change, negative = inhibition, hits mostly inhibitors
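Cell-based growth assay: transgenic P. falciparum expressing firefly luciferase, cultured in red cells within RPMI 1640 containing 0.5% w/v Albumax, 24 mM bicarbonate and gentamycin. A drop in luciferase activity indicates inhibition.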
Pf growth 96h = P. falciparum growth inhibition at 96 hour, primary screen for plastid delayed-death inhibitors | P. falciparum luciferase reporter growth, 96 h | Potency, µM (doses to about 28.7 µM), inactives show at the highest dose activity change, negative = inhibition, usual class: inhibitors | actives 6.9% (n = 320,000)
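Delayed-death screen, second-generation endpoint: infected erythrocytes, 2% hematocrit, 0.05% parasitemia final; 96 hours at 37 C, 5% CO2; luciferase detection reagent; luminescence decrease equals reduced growth.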
AMA1-RON2 inh = inhibitors of Plasmodium falciparum AMA1-RON2 interaction. AlphaScreen AMA1-biotinylated RON2 peptide binding. Potency, µM (titrated, usually from 58.2 µM), without a hit: at the highest dose activity change, negative = inhibition, usual class: inhibitors. actives 0.2% (n = 360,000). AID 720542;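 also: 0% = vehicle wells and -100% = peptide control; nearly all actives have a fitted effect of over 45% in size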
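AMA1 (3D7) with his tag at 25 nM final met compounds first, then biotinylated RON2 peptide at 25 nM; detection used donor plus acceptor beads, 10 µg/mL apiece, read by AlphaScreen after 30 min at room temperature.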
Vaccinia mCherry = inhibitors of vaccinia virus infection (mCherry reporter signal) | Vaccinia virus mCherry reporter infection, fluorescence | Potency, µM (titrated, usually from 36.5 µM), without a hit: at the highest dose activity change, negative = inhibition, hits mostly inhibitors | actives 0.63% (n = 310,000) | AID 720579; calls by dose curve; tested in A549 cells; also: nearly all actives have a fitted effect of over 35% in size
The depositor's hits bear a star; i = inactive; ? = inconclusive; · = no result shown; [ ] = remark or other dose. In the library only some 8.7% were active in any assay of this set; here they are far more common. Unless noted, calls follow the shape of the dose curve; as a rule, active = well fitted curve in the direction sought with a large enough effect; inconclusive = small, poorly fitted or top-dose-only effect, or another doubt; inactive = no such curve, though single readings can be large; an effect the other way counts as inactive or inconclusive. Unless noted, % is scaled to controls: 0 for no effect and ±100 for the full control effect; potency is read from the fitted curve at half-maximal effect.

SMILES	Vaccinia Venus	Pf growth 48h	Pf growth 96h	AMA1-RON2 inh	Vaccinia mCherry
CC1=CC(C)(C)Nc2ccc(OC(=O)c3cccnc3)cc21	·	5.2µM*	·	-12%	·
COc1ccc(C2c3[nH]c4ccccc4c3C[C@H]3C(=O)N(CCCO)CC(=O)N23)c(OC)c1 (stereo not given in full)	·	-8%	-2%	0%	·
CNc1ccc(/C=C2\C=Cc3ccccc32)cc1OC	-18%	·	·	·	-30%
O=C(NCCCn1ccnc1)c1cc(-c2cccnc2)nc2ccc(Br)cc12	3%	12µM*	1.5µM*	-4%	-7%
Cc1ccc(-c2csc3ncnc(N4CCN(S(=O)(=O)c5ccc(C#N)cc5)CC4)c23)cc1	-19%	·	·	-6%	-27%
O=C(Nc1nnc2n1CCS2)c1ccc(F)cc1F	-7%[7.34 µM]	·	·	·	-5%[7.34 µM]
CCCCCCCCCC[n+]1ccc(/C=C/c2c[nH]c3ccccc23)cc1	157%	·	·	·	?
COc1ccc(C2SCC(=O)N2Cc2ccccc2)cc1 (stereo not given)	·	14%	10%	-6%	·
Cc1cccc(C)c1NC(=O)COC(=O)c1cccc2c1C(=O)c1ccccc1C2=O	-2%	10%	-17%	-1%	-21%
COc1ccc(/C=C2/Sc3ccc(C(=O)N4CCOCC4)cc3NC2=O)cc1OC	·	?	15µM*	17%	·
COc1ccc(/C=C/C(=O)Nc2sc3c(c2C(N)=O)CCC(C)C3)cc1OC (stereo not given)	-9%	·	·	·	-6%
O=C(CN1C2=NCCN2c2ccccc21)c1ccco1	·	·	13µM*	-15%	·
CCc1ccc(NC(=O)Cn2c(=O)c3cc(Cl)ccc3n3nncc23)cc1	1%	·	·	·	7%
CN(C)c1c(Cl)cc(/C=C2\C=Cc3ccccc32)cc1Cl	-1%	·	·	·	-11%
CN1CCN(c2ccc(NC(=O)c3ccc(-c4cccc([N+](=O)[O-])c4)o3)cc2)CC1	-14%	1.5µM*	0%	?	-19%
CC(C)C(NC(=O)C(CC(=O)O)NC(=O)C(CCCCN)NC(=O)C(N)CCCN=C(N)N)C(=O)NC(Cc1ccc(O)cc1)C(=O)O (stereo not given)	·	-1%	1.5µM*	·	·
CCCCCCCCCCCCCCCC[n+]1ccc(/C=N/O)cc1	10µM*	2.3µM*	1.2µM*	-8%	11µM*
O=C(Cn1c(=O)c2c(ncn2Cc2ccccc2)n(Cc2ccccc2)c1=O)N1CCc2ccccc21	·	3.3µM*	·	-8%	·
Oc1ccc(/C=N/NC(=S)Nc2cccnc2)c(O)c1O	14%	?	?	?	i
COc1ccccc1OCC(=O)Nc1cc(S(=O)(=O)N2CCCCC2)ccc1N1CCCCC1	-19%	5.2µM*	2.1µM*	-8%[11.6 µM]	-16%
COC(=O)c1ccc(C(=O)OC)c(NC(=S)N2CCCC2)c1	·	18%[0.00184 µM]	?	-10%	·
CCCOc1cccc(NC(=O)c2c(-c3ccccc3)noc2C)c1	-18%	14%	-3%	-1%	-16%
CC(=O)Nc1ccc(OC(=O)c2cccnc2)cc1	·	?	1.2µM*	-12%	·
COC(=O)C1=C(C)NC(=O)CC1c1cccc(Cl)c1Cl (stereo not given)	-5%	5.2µM*	?	-9%	-20%
CC(C)CCCCCCCCCCCCC(=O)NCC(=O)NC1C(O)C(O)C(Nc2ncnc3nc[nH]c23)OC1C(O)CO (stereo not given)	11µM*	·	·	-3%	40µM*
SMILES	Vaccinia Venus	Pf growth 48h	Pf growth 96h	AMA1-RON2 inh	Vaccinia mCherry
CCCc1cc(=O)oc2c3c(c4c(c12)OC(C)(C)C=C4)OC(C)C(C)C3O (stereo not given)	?	?	10µM*	0%	11µM*
Fc1ccc(C2=CCN(C(c3ccc(Cl)cc3)c3nnnn3Cc3ccccc3)CC2)cc1 (stereo not given)	-18%	12µM*	-22%	-6%	-24%
CCC(=O)c1ccc(OCC(=O)Nc2cc(S(=O)(=O)N3CCCCC3)ccc2N2CCN(CC)CC2)cc1	?	?	9.3µM*	-13%	-8%
COc1ccc(NC(=O)C2CCCN(S(=O)(=O)c3ccc4[nH]c(=O)ccc4c3)C2)cc1OC (stereo not given)	5%[7.34 µM]	24%	12µM*	-1%	-3%[7.34 µM]
O=C(NCCS(=O)(=O)N1CCN(c2ccc(F)cc2)CC1)C(c1ccccc1)c1ccccc1	-15%	·	·	·	-10%
O=C(CCn1nc(-c2ccc(Cl)cc2)ccc1=O)NCc1cccnc1	·	1.2µM*	4%	-10%	·
COc1ccccc1N(CC(=O)NCCSCc1ccc(Cl)cc1)S(C)(=O)=O	-23%	-15%[0.00184 µM]	?	0%	-2%
Cc1ccc(NC(=O)c2sc3nc(N4CCOCC4)c4c(c3c2N)CCCC4)cc1	-14%	·	·	0%	-12%
COc1ccc(CN2CCN(S(=O)(=O)c3ccc(NC(C)=O)cc3)CC2)c(OC)c1OC	-8%	?	13µM*	-7%	-11%
Cc1ccc2oc(=O)c3cc(C(=O)NCc4ccco4)sc3c2c1	·	·	9.3µM*	-3%	·
CSc1ccc(C(=O)C2CCCN(Cc3cccc4nccnc34)C2)cc1 (stereo not given)	-26%	10µM*	?	-22%	?
CCCC(=O)Nc1ccccc1Sc1ncnc2scc(-c3ccccc3)c12	-2%	4.7µM*	18%	4%	-8%
Cc1nc2ccccc2n1C1CCN(CC(=O)Nc2ccccc2Br)CC1	?	12µM*	-12%	-15%	?
CC1CC(C)CN(CCOc2ccccc2-c2ccccc2)C1 (stereo not given)	-3%	?	10µM*	-2%	-5%
Cc1cc(C)cc(N2C(=O)CS(=O)(=O)C23C(=O)N(Cc2ccccc2)c2ccccc23)c1 (stereo not given)	-5%	·	·	·	-5%
CCOCCOC(=O)C1=C(C)NC(=O)NC1c1cc2c(cc1Br)OCO2 (stereo not given)	·	-27%	?	-4%	·
CCOC(=O)c1[nH]c(C)c(CCC(=O)Nc2cccc(C(F)(F)F)c2)c1C	-3%	·	·	·	-2%
COc1ccc(/C=C/C(=O)O)cc1S(=O)(=O)N1CCCCC1	-3%	8%	16%	11%	i
CCc1ccc(OCc2cc(=O)n3c4c(sc3n2)CCCC4)cc1	-12%	·	·	·	-6%
Cc1ccc(NC(=S)N/N=C/c2cccn2Cc2ccccc2F)cc1	-18%	9.3µM*	?	54%	?
O=c1c(NCc2cccs2)nccn1-c1ccc(F)cc1	0%[7.34 µM]	·	·	·	-4%[7.34 µM]
